PubChem BioAssay (Tox21)
Inconclusive results are not listed. Calls of active or inactive are those of the source. Unless noted, calls follow the shape of the dose curve; as a rule, active = well fitted curve in the direction sought with a large enough effect in the repeat runs; inconclusive = weak or mixed curves; inactive = no such curve, though single readings can be large; an effect the other way counts as inactive or inconclusive.

How the values were obtained:
[1] = qHTS assay to identify aromatase inhibitors - cell viability counter screen (AID 743084);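 also: cells stimulated with testosterone during compound exposure; nearly all actives have a fitted effect of over 55% in size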
[2] = target: Aryl hydrocarbon receptor (Homo sapiens) (UniProt P35869); assay: qHTS assay to identify small molecule that activate the aryl hydrocarbon receptor (AhR) signaling pathway (AID 743085);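 also: HG2L7.5c1 human HepG2 liver cells with stably integrated DRE-driven firefly reporter; series mostly up to about 70 µM; nearly all actives have a fitted effect of over 15% in size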
Chain of Aryl hydrocarbon receptor (Homo sapiens) (P35869 whole entry, looked up): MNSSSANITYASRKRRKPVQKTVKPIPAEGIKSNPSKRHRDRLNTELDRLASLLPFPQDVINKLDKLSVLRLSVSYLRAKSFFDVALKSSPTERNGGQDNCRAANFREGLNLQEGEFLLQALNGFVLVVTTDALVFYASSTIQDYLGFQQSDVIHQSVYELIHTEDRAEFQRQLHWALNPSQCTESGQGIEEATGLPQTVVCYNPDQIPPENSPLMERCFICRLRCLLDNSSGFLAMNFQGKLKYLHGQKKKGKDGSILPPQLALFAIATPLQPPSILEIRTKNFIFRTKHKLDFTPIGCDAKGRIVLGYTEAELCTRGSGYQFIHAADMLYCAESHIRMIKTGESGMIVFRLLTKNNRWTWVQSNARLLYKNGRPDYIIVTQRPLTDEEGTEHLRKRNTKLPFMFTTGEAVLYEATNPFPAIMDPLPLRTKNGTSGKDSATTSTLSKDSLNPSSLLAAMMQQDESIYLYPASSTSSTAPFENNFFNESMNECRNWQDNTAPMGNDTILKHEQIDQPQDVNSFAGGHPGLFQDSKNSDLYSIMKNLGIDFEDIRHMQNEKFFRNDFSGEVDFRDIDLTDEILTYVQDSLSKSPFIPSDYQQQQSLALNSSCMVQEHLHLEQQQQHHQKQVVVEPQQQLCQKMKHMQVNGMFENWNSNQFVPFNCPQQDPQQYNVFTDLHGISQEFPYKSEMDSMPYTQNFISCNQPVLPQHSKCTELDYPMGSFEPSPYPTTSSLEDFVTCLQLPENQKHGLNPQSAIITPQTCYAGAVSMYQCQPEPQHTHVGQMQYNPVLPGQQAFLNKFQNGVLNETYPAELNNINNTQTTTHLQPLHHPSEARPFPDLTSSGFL
Method in brief: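 Luminescence (ONE-Glo) from a dioxin-responsive-element luciferase reporter in HG2L7.5c1 HepG2 cells after 24 hr compound exposure at 37C; viability measured by CellTiter-Fluor fluorescence beforehand.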

[3] = qHTS assay to identify small molecule that activate the aryl hydrocarbon receptor (AhR) signaling pathway - cell viability counter screen (AID 743086);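 also: HepG2 liver cells carrying the AhR DRE luciferase reporter; series mostly up to about 70 µM; nearly all actives have a fitted effect of over 45% in size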
Method in brief: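 HepG2-AhR-luc (HG2L7.5c1) cells, 4000/well, were preincubated 5 h at 37C, exposed to compound in qHTS format for 24 hr at 37C, then given CellTiter-Fluor for 30 min; viability was read as fluorescence in the reporter wells.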

[4] = target: Peroxisome proliferator-activated receptor gamma (Homo sapiens) (UniProt P37231); assay: qHTS assay to identify small molecule agonists of the peroxisome proliferator-activated receptor gamma (PPARg) signaling pathway (AID 743094; active = well fitted activation curve with a large enough effect in the signal ratio in the repeat runs, not every such curve was filed as active; the % refers to the signal ratio)
Chain of Peroxisome proliferator-activated receptor gamma (Homo sapiens) (P37231 whole entry, looked up): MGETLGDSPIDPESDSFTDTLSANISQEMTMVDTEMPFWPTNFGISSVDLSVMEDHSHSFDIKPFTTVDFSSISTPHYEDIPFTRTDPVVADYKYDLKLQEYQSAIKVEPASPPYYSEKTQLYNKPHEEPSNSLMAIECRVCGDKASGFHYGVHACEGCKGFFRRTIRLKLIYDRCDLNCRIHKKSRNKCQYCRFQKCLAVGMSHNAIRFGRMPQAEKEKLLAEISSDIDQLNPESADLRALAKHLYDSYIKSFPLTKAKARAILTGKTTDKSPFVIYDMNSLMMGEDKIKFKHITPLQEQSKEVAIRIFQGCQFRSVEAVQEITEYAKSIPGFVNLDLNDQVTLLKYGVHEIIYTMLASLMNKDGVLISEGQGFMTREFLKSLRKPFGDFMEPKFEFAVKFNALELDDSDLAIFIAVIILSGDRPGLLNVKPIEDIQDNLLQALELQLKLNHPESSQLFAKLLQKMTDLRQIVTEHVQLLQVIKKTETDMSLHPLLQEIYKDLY
Method in brief: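 Following 5 h plating at 37C, PPARg-bla HEK293H cells receive compound or DMSO for 17 h; fluorescence intensity is recorded after LiveBLAzer B/G loading for 1 h at room temperature.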

[5] = target: Peroxisome proliferator-activated receptor gamma (Homo sapiens) (UniProt P37231); assay: qHTS assay to identify small molecule antagonists of the peroxisome proliferator-activated receptor gamma (PPARg) signaling pathway (AID 743191; calls by dose curve; also: series mostly up to about 63 µM; nearly all actives have a fitted effect of over 30% in size)
Method in brief: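 GeneBLAzer PPARg UAS-bla HEK293H cells carrying a UAS-driven beta-lactamase reporter were plated at 3000 cells/well, preincubated 5 h at 37C, then given compound for 17 h at 37C; LiveBLAzer B/G FRET substrate was read after 1 h at room temperature.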

[6] = qHTS assay to identify small molecule antagonists of the peroxisome proliferator-activated receptor gamma (PPARg) signaling pathway - cell viability counter screen (AID 743194); also: nearly all actives have a fitted effect of over 55% in size
Method in brief: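 PPARg-UAS-bla HEK293H cells were plated, rested 5 h at 37 C, then treated with compounds plus rosiglitazone (50 nM final) for 17 h at 37 C; viability was then read by CellTiter-Glo luminescence after 30 min at room temperature.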

[7] = qHTS assay for small molecule agonists of the antioxidant response element (ARE) signaling pathway (AID 743202; active = well fitted activation curve with a large enough effect in the signal ratio in the repeat runs, not every such curve was filed as active; the % refers to the signal ratio)
Method in brief: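 Read-out: LiveBLAzer B/G FRET substrate fluorescence after 2 h at room temperature, following 16 h compound treatment at 37 C of HepG2 cells carrying an ARE-driven beta-lactamase reporter.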

[8] = qHTS assay for small molecule agonists of the antioxidant response element (ARE) signaling pathway - cell viability counter screen (AID 743203; calls by dose curve; also: nearly all actives have a fitted effect of over 55% in size)
Method in brief: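 Compounds in DMSO were pinned onto ARE-bla HepG2 cells plated 5 hrs earlier at 2,000 cells/well. Sixteen hours later at 37C/5% CO2, CellTiter-Glo was added and luminescence measured after 30 min at room temperature.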

[9] = qHTS assay for small molecule activators of the heat shock response signaling pathway - cell viability counter screen (AID 743209); also: nearly all actives have a fitted effect of over 50% in size
Method in brief: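 Counter screen for cytotoxicity in HeLa HSE-bla reporter cells. Treatment was 5 h at 37 C; viability was detected by luminescent ATP assay (CellTiter-Glo) in the same wells as the beta-lactamase read.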

[10] = qHTS assay for small molecule activators of the heat shock response signaling pathway (AID 743210; active = well fitted activation curve with a large enough effect in the signal ratio in the repeat runs, with a control signal flat, not every such curve was filed as active; the % refers to the signal ratio; also: series mostly up to about 63 µM)
Method in brief: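 HSE-bla HeLa cells (beta-lactamase reporter under heat shock response elements) were exposed to compounds for 5 h at 37 C, then loaded with LiveBLAzer B/G FRET substrate for 2.5 h at room temperature before fluorescence reading.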

[11] = qHTS assay to identify small molecule agonists of the peroxisome proliferator-activated receptor delta (PPARd) signaling pathway - cell viability counter screen (AID 743211); also: nearly all actives have a fitted effect of over 55% in size
Method in brief: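 Viability was measured as CellTiter-Glo luminescence (30 min, room temperature) in the same wells as the beta-lactamase readout. GeneBLAzer PPARd UAS-bla HEK293H cells received compound after 5 h plating and were incubated 17 h at 37 C.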

[12] = target: Peroxisome proliferator-activated receptor delta (Homo sapiens) (UniProt Q03181); assay: qHTS assay to identify small molecule agonists of the peroxisome proliferator-activated receptor delta (PPARd) signaling pathway (AID 743212; calls by dose curve)
Chain of Peroxisome proliferator-activated receptor delta (Homo sapiens) (Q03181 whole entry, looked up): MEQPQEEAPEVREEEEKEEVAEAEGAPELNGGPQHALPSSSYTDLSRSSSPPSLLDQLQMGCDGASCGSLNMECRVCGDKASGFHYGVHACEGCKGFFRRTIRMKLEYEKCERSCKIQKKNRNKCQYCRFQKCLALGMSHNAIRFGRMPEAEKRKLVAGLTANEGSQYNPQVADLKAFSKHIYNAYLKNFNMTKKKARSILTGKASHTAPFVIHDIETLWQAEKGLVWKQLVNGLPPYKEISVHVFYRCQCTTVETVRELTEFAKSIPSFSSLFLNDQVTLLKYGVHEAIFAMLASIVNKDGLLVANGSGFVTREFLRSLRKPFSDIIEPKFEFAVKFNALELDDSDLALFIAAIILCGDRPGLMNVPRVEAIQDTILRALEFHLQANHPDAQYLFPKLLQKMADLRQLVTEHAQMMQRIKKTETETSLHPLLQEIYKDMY
Method in brief: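 GeneBLAzer PPARd UAS-bla HEK293H cells (beta-lactamase reporter under UAS control), plated and rested 5 h at 37 C, then exposed to compounds in DMSO at 37 C; LiveBLAzer B/G FRET substrate added, 2 h room temperature, fluorescence read.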

[13] = qHTS assay to identify small molecule antagonists of the peroxisome proliferator-activated receptor delta (PPARd) signaling pathway - cell viability counter screen (AID 743213); also: nearly all actives have a fitted effect of over 50% in size
Method in brief: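 Viability counter-screen, qHTS format: PPARd-bla HEK293H, L165041 300 nM final, 17 h compound exposure at 37 C, CellTiter-Glo luminescence after 30 min RT.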

[14] = target: Peroxisome proliferator-activated receptor delta (Homo sapiens) (UniProt Q03181); assay: qHTS assay to identify small molecule antagonists of the peroxisome proliferator-activated receptor delta (PPARd) signaling pathway (AID 743215; active = well fitted inhibition curve with a large enough effect in the signal ratio in the repeat runs, not every such curve was filed as active; the % refers to the signal ratio;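 also: cells stimulated with agonist L165041 at 300 nM final during compound exposure; series mostly up to about 62 µM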)
Method in brief: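 With L165041 present at 300 nM final, compounds were incubated 17 h at 37 C on PPARd UAS-bla HEK293H cells. A FRET-based beta-lactamase substrate was then applied for 2 h at room temperature and fluorescence intensity recorded.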

[15] = target: Bile acid receptor (Homo sapiens) (UniProt Q96RI1); assay: qHTS assay to identify small molecule antagonists of the farnesoid-X-receptor (FXR) signaling pathway (AID 743217; active = well fitted inhibition curve with a large enough effect in the signal ratio in the repeat runs, not every such curve was filed as active; the % refers to the signal ratio)
Chain of Bile acid receptor (Homo sapiens) (Q96RI1 whole entry, looked up): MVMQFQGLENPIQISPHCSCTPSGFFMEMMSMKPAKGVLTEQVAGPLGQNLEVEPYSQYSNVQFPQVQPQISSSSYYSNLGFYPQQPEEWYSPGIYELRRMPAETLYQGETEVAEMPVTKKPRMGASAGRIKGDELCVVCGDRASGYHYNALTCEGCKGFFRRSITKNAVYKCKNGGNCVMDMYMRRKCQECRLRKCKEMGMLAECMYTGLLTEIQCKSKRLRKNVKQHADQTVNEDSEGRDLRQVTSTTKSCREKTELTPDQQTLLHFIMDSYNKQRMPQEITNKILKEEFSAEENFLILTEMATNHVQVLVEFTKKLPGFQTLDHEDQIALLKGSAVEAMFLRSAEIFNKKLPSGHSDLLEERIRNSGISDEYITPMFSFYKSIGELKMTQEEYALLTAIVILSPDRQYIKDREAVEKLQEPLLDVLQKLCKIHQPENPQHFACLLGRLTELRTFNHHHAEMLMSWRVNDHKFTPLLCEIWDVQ
Method in brief: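 In this cell-based antagonist screen, inhibition of CDCA-driven (50 uM final) UAS-beta-lactamase expression in HEK 293T cells was measured by FRET fluorescence following 16 h compound exposure at 37 °C.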

[16] = qHTS assay to identify small molecule agonists of the farnesoid-X-receptor (FXR) signaling pathway - cell viability counter screen (AID 743218); also: nearly all actives have a fitted effect of over 45% in size
Method in brief: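 After 16 h at 37 C with test compounds, FXR-bla HEK 293T cells were given LiveBLAzer B/G substrate for 2 h at RT and then CellTiter-Glo; luminescence was taken after 30 min.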

[17] = target: Bile acid receptor (Homo sapiens) (UniProt Q96RI1); assay: qHTS assay to identify small molecule agonists of the farnesoid-X-receptor (FXR) signaling pathway (AID 743220; active = well fitted activation curve with a large enough effect in the signal ratio in the repeat runs, not every such curve was filed as active; the % refers to the signal ratio)
Method in brief: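 Beta-lactamase reporter under UAS control in GeneBLAzer FXR HEK 293T cells (5000/well) measured with LiveBLAzer FRET substrate after 2 h at room temperature. Compound exposure lasted 16 h at 37C.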

[18] = qHTS assay to identify small molecule antagonists of the farnesoid-X-receptor (FXR) signaling pathway - cell viability counter screen (AID 743221; active = well fitted cell-killing curve with a large enough effect in the repeat runs, not every such curve was filed as active; also: nearly all actives have a fitted effect of over 50% in size)
Method in brief: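 Cytotoxicity counter screen run in the FXR-bla reporter wells: HEK 293T cells exposed to compound with 50 uM (final) chenodeoxycholic acid for 16 h, 37 C, then viability measured by CellTiter-Glo luminescence after 30 min, room temperature.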

[19] = target: Vitamin D3 receptor (Homo sapiens) (UniProt P11473); assay: qHTS assay to identify small molecule agonists of the vitamin D receptor (VDR) signaling pathway (AID 743222; calls by dose curve)
Chain of Vitamin D3 receptor (Homo sapiens) (P11473 whole entry, looked up): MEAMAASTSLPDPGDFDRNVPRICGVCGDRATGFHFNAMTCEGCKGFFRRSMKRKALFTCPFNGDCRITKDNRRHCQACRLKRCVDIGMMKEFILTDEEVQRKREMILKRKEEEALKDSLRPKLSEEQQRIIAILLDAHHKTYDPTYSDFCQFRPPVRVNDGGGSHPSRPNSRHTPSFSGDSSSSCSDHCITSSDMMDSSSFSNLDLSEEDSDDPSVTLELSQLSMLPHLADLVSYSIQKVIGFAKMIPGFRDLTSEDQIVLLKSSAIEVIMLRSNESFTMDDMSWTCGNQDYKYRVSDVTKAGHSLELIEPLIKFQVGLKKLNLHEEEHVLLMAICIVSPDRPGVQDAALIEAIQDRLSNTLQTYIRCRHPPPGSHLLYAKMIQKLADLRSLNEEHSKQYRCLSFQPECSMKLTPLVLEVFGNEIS
Method in brief: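 VDR-bla cells were seeded, left 4 h, treated with compounds in DMSO for 16 h, incubated 2 h at RT with B/G FRET substrate, and read for fluorescence.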

[20] = target: Vitamin D3 receptor (Homo sapiens) (UniProt P11473); assay: qHTS assay to identify small molecule antagonists of the vitamin D receptor (VDR) signaling pathway (AID 743223; active = well fitted inhibition curve with a large enough effect in the signal ratio in the repeat runs, not every such curve was filed as active; the % refers to the signal ratio)
Method in brief: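 Antagonist mode: compound added to VDR-bla cells alongside agonist 1alpha,25-dihydroxyvitamin D3 (3 nM final), incubation 16 h at 37C. Read-out is LiveBLAzer FRET fluorescence, 2 h at room temperature.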

Measured: Potency

CC(=O)OCC(=O)[C@@]1(O)CCC2C3CCC4=CC(=O)CC[C@]4(C)C3[C@@H](O)C[C@@]21C (some centres not stated)
inactive: all assays above

COC(C)(C)CCCC(C)CC=O (configuration not stated)
inactive: all assays above

Nc1ccccc1S(=O)(=O)O
not listed: [12] | [15] | [17]
inactive: all other assays above

CCn1ccnc1CC1COc2ccccc2O1 (configuration not stated)
not listed: [13] | [19] | [20]
inactive: all other assays above

CO[Si](CCCOCC1CO1)(OC)OC (configuration not stated)
not listed: [10] | [12] | [15] | [20]
inactive: all other assays above

O=C1CCCC(=O)C1
not listed: [10] | [12] | [14] | [16]
inactive: all other assays above

CC(C[N+](C)(C)C)OC(N)=O (configuration not stated)
not listed: [19] | [20]
inactive: all other assays above

OCCOc1ccc(OCCO)cc1
not listed: [12] | [14] | [17]
inactive: all other assays above

CCC(C)C1CCCCC1=O (configuration not stated)
not listed: [15] | [17] | [20]
inactive: all other assays above

Cc1ccc(=O)n(-c2ccccc2)c1
not listed: [12] | [14] | [15] | [17]
inactive: all other assays above

OC[C@]1(O)OC[C@@H](O)[C@H](O)[C@@H]1O
not listed: [10] | [15] | [17]
inactive: all other assays above

COC(=O)NN
not listed: [10] | [13] | [14] | [16]
inactive: all other assays above

CCOc1ccc(C(=O)OCCN(CC)CC)cc1
not listed: [11] | [12] | [14] | [16]
inactive: all other assays above

CC(C)(C)NCCNC(C)(C)C
not listed: [20]
inactive: all other assays above
